# Laboratory results as given in article PMC7862700, “An all-to-all approach to the identification of sequence-specific readers for epigenetic DNA modifications on cytosine”.
# Key:
# Assay in all cases: DAPPL (digital affinity profiling via proximity ligation, sequencing); 10 mM Tris-HCl pH 7.5, 50 mM NaCl, 1 mM DTT, 4% glycerol, room temperature, 30 min; GST-TFs on glutathione beads, 16-mer random dsDNA library, 0.1% formaldehyde crosslink after washing; high values mean tight binding
# FEV = target: T1, FEV (Homo sapiens, UniProt Q99581 1-238); conditions: protein: recombinant; tags: N-terminal GST; dsDNA, one strand shown
# T1 sequence: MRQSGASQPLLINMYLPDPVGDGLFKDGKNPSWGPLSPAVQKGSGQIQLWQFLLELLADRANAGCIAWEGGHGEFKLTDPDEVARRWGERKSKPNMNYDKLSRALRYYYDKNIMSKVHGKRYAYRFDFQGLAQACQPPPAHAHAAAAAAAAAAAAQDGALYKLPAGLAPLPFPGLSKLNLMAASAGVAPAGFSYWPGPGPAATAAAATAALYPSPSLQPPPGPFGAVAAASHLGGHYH
# Method in brief: (§1)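 Yeast served to express human transcription factors as GST fusions, which were then captured on glutathione beads and labelled with DNA barcodes. Pooled with a tag-only sample, they were incubated with 200 nmole of a 16-mer random double-stranded DNA library for 30 min at room temperature in Tris/NaCl/DTT/glycerol buffer, washed, crosslinked with 0.1% formaldehyde, ligated by proximity, amplified by PCR and sequenced. Dividing each hexamer's read frequency for a factor by its frequency for the tag-only sample gives the binding signal.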
# ETV5 = ETV5 (Homo sapiens, UniProt P41161 1-510); conditions: protein: recombinant; tags: N-terminal GST; dsDNA, one strand shown
# Sequence of ETV5 (P41161 whole entry): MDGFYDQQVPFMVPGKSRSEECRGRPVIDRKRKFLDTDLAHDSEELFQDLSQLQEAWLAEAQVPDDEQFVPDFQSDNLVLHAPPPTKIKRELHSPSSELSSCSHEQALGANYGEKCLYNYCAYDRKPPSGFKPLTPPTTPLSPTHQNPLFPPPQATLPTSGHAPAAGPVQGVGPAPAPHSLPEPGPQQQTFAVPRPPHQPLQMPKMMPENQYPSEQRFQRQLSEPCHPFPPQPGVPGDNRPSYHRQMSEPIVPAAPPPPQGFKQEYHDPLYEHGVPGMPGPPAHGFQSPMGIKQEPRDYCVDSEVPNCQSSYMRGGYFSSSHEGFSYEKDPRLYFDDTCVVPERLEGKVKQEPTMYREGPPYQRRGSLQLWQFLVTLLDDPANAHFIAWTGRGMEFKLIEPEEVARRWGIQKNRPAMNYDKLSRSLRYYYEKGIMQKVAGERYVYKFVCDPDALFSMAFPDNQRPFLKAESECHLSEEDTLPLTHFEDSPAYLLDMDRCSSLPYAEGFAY
# Method in brief: as §1
# HSF1 = HSF1 (Homo sapiens, UniProt Q00613 1-529); conditions: protein: recombinant; tags: N-terminal GST; chain copies: 3; dsDNA, one strand shown
# Sequence of HSF1 (Q00613 whole entry): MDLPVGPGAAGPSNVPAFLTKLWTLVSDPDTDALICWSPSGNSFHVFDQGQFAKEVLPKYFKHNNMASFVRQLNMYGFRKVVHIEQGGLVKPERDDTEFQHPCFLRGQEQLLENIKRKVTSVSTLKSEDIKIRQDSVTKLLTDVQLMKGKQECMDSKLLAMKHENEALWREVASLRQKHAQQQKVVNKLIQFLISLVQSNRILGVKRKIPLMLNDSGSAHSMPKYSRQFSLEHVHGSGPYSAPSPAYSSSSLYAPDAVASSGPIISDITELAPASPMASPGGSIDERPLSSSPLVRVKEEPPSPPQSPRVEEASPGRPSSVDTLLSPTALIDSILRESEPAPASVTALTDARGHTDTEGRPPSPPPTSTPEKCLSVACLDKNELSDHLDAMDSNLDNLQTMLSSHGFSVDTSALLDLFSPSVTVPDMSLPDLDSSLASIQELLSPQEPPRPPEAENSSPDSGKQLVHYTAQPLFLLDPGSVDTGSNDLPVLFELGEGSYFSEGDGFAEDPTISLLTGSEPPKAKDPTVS
# Method in brief: as §1
# SPIC = target: T2, SPIC (Homo sapiens, UniProt Q8N5J4 1-248); conditions: protein: recombinant; tags: N-terminal GST; dsDNA, one strand shown
# T2 sequence: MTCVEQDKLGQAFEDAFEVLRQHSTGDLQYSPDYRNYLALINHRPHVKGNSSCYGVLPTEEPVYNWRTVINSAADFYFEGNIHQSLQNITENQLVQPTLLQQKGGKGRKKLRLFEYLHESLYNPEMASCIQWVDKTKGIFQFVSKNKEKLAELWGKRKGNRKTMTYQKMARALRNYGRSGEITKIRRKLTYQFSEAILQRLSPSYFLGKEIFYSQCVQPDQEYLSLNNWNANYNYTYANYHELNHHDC
# Method in brief: as §1
# ELF4 = ELF4 (Homo sapiens, UniProt Q99607 1-663); conditions: protein: recombinant; tags: N-terminal GST; dsDNA, one strand shown
# Sequence of ELF4 (Q99607 whole entry): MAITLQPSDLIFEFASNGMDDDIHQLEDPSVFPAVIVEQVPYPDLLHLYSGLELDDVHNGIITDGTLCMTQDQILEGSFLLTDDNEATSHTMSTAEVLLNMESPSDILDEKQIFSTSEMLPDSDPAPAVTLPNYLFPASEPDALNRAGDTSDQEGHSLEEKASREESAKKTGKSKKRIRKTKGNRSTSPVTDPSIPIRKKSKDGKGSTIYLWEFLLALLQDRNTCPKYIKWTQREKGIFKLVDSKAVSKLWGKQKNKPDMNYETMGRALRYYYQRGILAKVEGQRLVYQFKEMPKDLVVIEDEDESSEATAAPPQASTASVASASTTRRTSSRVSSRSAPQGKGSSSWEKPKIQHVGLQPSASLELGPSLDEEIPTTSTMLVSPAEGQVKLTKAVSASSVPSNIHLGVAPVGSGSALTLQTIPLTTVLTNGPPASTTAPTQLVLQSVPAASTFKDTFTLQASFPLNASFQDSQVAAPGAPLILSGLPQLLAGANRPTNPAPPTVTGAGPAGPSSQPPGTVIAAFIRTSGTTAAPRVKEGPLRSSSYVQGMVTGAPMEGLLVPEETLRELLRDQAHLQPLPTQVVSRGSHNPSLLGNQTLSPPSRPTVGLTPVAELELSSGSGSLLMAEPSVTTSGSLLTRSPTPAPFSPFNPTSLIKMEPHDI
# Method in brief: as §1
# ELK4 = target: T3, ELK4 (Homo sapiens, UniProt P28324-2 1-405); conditions: protein: recombinant; tags: N-terminal GST; dsDNA, one strand shown
# T3 sequence: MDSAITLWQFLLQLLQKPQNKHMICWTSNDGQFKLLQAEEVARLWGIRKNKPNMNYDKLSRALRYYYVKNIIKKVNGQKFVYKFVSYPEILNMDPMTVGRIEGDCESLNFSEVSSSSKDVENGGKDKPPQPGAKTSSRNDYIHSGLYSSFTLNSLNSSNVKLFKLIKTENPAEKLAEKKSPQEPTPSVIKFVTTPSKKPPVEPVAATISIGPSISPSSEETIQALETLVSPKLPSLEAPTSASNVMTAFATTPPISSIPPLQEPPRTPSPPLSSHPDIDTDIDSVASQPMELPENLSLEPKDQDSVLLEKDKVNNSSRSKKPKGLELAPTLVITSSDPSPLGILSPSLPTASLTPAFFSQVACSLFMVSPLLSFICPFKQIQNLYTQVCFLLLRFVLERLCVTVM
# Method in brief: as §1
# ETV2 = target: T4, ETV2 (Homo sapiens, UniProt O00321 1-342); conditions: protein: recombinant; tags: N-terminal GST; dsDNA, one strand shown
# T4 sequence: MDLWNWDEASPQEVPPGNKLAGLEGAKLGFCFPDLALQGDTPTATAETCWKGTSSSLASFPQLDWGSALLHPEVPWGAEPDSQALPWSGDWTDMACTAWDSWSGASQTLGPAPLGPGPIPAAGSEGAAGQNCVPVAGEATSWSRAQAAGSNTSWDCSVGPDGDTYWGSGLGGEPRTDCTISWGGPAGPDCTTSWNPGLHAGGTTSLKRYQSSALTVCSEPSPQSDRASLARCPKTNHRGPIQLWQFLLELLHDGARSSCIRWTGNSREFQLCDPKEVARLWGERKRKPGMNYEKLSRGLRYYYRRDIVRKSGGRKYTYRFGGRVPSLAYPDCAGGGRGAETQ
# Method in brief: as §1
# ELF3 = target: T5, ELF3 (Homo sapiens, UniProt P78545 1-371); conditions: protein: recombinant; tags: N-terminal GST; dsDNA, one strand shown
# T5 sequence: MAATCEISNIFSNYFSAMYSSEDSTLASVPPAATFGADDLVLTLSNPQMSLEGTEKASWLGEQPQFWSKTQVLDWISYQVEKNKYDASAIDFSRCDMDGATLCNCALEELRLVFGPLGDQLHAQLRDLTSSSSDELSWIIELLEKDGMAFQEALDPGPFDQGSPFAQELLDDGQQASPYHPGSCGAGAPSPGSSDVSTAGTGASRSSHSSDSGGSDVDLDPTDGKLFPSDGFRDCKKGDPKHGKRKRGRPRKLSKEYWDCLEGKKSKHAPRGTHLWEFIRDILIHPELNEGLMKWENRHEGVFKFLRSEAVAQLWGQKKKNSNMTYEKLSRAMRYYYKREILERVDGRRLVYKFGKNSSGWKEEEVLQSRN
# Method in brief: as §1
# ETV1 = ETV1 (Homo sapiens, UniProt P50549 1-477); conditions: protein: recombinant; tags: N-terminal GST; dsDNA, one strand shown
# Sequence of ETV1 (P50549 whole entry): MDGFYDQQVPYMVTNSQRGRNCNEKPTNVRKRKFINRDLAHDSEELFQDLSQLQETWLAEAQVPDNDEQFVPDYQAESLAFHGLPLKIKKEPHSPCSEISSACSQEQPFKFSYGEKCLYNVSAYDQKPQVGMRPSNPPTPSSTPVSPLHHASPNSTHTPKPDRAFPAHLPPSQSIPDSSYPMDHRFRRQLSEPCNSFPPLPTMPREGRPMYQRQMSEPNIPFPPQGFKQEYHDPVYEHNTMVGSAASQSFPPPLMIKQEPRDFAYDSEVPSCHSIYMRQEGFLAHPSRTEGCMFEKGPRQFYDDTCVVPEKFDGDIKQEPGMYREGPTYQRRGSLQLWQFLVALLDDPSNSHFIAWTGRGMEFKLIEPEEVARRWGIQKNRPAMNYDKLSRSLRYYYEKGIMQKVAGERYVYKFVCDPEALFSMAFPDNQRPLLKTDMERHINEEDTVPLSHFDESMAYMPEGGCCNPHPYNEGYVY
# Method in brief: as §1
# ERF = target: T6, ERF (Homo sapiens, UniProt P50548 1-548); conditions: protein: recombinant; tags: N-terminal GST; dsDNA, one strand shown
# T6 sequence: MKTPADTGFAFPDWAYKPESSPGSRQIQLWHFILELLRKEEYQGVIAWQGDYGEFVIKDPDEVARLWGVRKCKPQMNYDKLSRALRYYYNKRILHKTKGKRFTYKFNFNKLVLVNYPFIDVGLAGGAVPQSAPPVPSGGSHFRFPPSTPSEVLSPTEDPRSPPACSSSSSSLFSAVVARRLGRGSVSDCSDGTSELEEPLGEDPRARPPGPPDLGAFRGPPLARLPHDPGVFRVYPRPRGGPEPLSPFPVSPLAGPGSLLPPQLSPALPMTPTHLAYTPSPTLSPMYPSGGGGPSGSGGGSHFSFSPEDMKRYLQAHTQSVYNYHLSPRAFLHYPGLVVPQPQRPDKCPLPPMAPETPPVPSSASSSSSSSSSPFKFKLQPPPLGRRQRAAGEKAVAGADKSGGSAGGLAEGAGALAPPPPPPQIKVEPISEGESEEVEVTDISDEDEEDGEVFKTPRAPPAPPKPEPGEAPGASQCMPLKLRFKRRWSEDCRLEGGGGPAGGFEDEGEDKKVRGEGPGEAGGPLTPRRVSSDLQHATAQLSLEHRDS
# Method in brief: as §1
# ETV3L = target: T7, ETV3L (Homo sapiens, UniProt Q6ZN32 1-361); conditions: protein: recombinant; tags: N-terminal GST; dsDNA, one strand shown
# T7 sequence: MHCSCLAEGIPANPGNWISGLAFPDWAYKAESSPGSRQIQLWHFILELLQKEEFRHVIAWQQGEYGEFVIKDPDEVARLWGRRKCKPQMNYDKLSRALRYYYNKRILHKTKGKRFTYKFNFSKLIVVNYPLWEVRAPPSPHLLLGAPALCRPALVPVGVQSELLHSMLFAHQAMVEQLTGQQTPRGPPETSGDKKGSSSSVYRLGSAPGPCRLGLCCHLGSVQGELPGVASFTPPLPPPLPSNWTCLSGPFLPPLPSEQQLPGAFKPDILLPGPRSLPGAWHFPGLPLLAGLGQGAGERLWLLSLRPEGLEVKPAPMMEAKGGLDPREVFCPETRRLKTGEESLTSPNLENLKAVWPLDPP
# Method in brief: as §1
# ETS2 = target: T8, ETS2 (Homo sapiens, UniProt P15036 1-469); conditions: protein: recombinant; tags: N-terminal GST; dsDNA, one strand shown
# T8 sequence: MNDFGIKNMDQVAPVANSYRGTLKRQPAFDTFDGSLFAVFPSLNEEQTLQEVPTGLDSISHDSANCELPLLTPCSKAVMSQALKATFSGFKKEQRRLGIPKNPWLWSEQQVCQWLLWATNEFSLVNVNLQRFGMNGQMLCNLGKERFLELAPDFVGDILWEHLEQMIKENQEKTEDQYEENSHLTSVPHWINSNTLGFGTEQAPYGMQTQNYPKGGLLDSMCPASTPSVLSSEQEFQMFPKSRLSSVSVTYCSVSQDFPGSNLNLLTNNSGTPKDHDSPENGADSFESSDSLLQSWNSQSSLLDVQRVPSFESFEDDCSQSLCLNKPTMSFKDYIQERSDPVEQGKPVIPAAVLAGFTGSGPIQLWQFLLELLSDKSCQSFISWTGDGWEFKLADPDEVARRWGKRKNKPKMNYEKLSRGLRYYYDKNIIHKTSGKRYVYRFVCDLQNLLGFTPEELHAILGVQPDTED
# Method in brief: as §1
# SPDEF = target: T9, SPDEF (Homo sapiens, UniProt O95238 1-335); conditions: protein: recombinant; tags: N-terminal GST; dsDNA, one strand shown
# T9 sequence: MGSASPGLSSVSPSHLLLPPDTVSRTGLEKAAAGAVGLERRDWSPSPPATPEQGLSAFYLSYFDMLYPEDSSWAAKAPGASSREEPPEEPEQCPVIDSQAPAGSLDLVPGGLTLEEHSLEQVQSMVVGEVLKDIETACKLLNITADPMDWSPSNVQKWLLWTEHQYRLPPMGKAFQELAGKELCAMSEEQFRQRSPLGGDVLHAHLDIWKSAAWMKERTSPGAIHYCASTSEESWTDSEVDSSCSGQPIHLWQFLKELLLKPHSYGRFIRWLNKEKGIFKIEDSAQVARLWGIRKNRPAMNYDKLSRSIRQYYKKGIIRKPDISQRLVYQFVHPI
# Method in brief: as §1
# ETV7 = target: T10, ETV7 (Homo sapiens, UniProt Q9Y603 1-341); conditions: protein: recombinant; tags: N-terminal GST; dsDNA, one strand shown
# T10 sequence: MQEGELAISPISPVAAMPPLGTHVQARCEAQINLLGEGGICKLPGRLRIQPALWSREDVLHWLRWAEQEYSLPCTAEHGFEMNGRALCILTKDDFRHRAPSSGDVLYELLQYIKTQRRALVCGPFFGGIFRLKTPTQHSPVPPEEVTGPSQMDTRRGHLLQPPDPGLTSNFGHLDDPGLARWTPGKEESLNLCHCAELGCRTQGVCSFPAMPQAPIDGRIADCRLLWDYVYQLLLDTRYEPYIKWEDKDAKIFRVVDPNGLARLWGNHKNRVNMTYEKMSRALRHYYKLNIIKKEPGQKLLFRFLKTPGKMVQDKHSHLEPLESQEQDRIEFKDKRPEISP
# Method in brief: as §1
# ELF5 = target: T11, ELF5 (Homo sapiens, UniProt Q9UKW6-2 1-255); conditions: protein: recombinant; tags: N-terminal GST; dsDNA, one strand shown
# T11 sequence: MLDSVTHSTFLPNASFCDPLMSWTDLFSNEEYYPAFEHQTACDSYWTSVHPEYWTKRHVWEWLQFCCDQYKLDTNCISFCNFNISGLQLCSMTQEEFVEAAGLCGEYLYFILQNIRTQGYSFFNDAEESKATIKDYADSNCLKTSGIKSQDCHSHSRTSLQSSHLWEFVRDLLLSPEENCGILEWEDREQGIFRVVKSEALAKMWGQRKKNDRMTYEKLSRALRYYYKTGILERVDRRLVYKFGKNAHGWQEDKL
# Method in brief: as §1
# ETV3 = target: T12, ETV3 (Homo sapiens, UniProt P41162-2 1-143); conditions: protein: recombinant; tags: N-terminal GST; dsDNA, one strand shown
# T12 sequence: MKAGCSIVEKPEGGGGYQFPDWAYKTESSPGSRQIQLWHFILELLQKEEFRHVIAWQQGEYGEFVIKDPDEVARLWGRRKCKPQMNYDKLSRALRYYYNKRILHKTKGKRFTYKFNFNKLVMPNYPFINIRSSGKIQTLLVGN
# Method in brief: as §1
# ETV6 = ETV6 (Homo sapiens, UniProt P41212 1-452); conditions: protein: recombinant; tags: N-terminal GST; dsDNA, one strand shown
# Sequence of ETV6 (P41212 whole entry): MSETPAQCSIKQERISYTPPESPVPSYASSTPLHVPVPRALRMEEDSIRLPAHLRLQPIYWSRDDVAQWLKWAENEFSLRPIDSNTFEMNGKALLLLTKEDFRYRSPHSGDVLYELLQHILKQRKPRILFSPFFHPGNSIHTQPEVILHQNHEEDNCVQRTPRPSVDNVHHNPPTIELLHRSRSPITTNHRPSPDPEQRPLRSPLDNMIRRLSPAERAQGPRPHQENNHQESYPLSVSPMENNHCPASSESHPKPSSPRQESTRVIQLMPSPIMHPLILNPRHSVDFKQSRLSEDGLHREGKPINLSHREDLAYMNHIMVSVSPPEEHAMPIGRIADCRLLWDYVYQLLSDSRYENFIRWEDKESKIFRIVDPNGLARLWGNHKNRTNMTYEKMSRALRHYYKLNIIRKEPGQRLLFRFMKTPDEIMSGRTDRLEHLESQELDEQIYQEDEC
# Method in brief: as §1
sequence,measurement,setting,value
AACATG,binding signal,FEV,"1.1 fold enrichment (6-mer frequency, TF over GST control)"
same,binding signal,ETV5,"1.23 fold enrichment (6-mer frequency, TF over GST control)"
same,binding signal,HSF1,"1.1 fold enrichment (6-mer frequency, TF over GST control)"
same,binding signal,SPIC,"1.28 fold enrichment (6-mer frequency, TF over GST control)"
same,binding signal,ELF4,"1.23 fold enrichment (6-mer frequency, TF over GST control)"
same,binding signal,ELK4,"1.25 fold enrichment (6-mer frequency, TF over GST control)"
same,binding signal,ETV2,"1.19 fold enrichment (6-mer frequency, TF over GST control)"
same,binding signal,ELF3,"1.26 fold enrichment (6-mer frequency, TF over GST control)"
same,binding signal,ETV1,"1.13 fold enrichment (6-mer frequency, TF over GST control)"
same,binding signal,ERF,"1.21 fold enrichment (6-mer frequency, TF over GST control)"
same,binding signal,ETV3L,"1.17 fold enrichment (6-mer frequency, TF over GST control)"
same,binding signal,ETS2,"1.14 fold enrichment (6-mer frequency, TF over GST control)"
same,binding signal,SPDEF,"1.11 fold enrichment (6-mer frequency, TF over GST control)"
same,binding signal,ETV7,"1.05 fold enrichment (6-mer frequency, TF over GST control)"
same,binding signal,ELF5,"1.15 fold enrichment (6-mer frequency, TF over GST control)"
same,binding signal,ETV3,"1.11 fold enrichment (6-mer frequency, TF over GST control)"
same,binding signal,ETV6,"1.25 fold enrichment (6-mer frequency, TF over GST control)"
